A number with no mark means an inactive call. The rule behind the calls is not given here.
What follows are compounds tested on Aerobactin synthetase IucA (Klebsiella pneumoniae, hypervirulent) (assay: IucA enzyme inhibition, biochemical, LOPAC library, absorbance readout (AID 1346212;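 note: 100% = no compound wells and 0% = no enzyme wells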)). Conditions: IucA enzyme assay, absorbance (OD) readout; active compounds read low;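 tested at 8 µM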.

Point of comparison: `CC(=O)Oc1cc(C(C)C)c(OCCN(C)C)cc1C`, remaining activity 118%. Against it:
- O=c1[nH]c2ccccc2n1CCCN1CCN(C(c2ccccc2)c2ccccc2)CC1 — lower, 116%
- O=C(O)C1=CCCN(CCON=C(c2ccccc2)c2ccccc2)C1 — lower, 104%
- CCCCCCCCCCCCCCSCC(=O)O — lower, 105%
- CCCCC/C=C\C[C@@H](O)/C=C/c1cccc(C[C@@H](O)CCCCO)n1 — lower, 92.2%
- NC[C@@H]1O[C@H](O[C@H]2[C@@H](O)[C@H](O[C@@H]3[C@@H](O)[C@H](N)C[C@H](N)[C@H]3O[C@H]3O[C@H](CO)[C@@H](O)[C@H](O)[C@H]3N)O[C@@H]2CO)[C@H](N)[C@@H](O)[C@@H]1O — lower, 104%
- Nc1ccn([C@@H]2O[C@H](CO)[C@@H](O)[C@@H]2O)c(=O)n1 — higher, 119%
- Cc1nc2c(OCc3ccccc3)cccn2c1CC#N — higher, 126%
- Brc1ccc([C@H]2CN3CCSC3=N2)cc1 — lower, 105%
- OC[C@H]1O[C@@H](n2cnc3c(Nc4ccccc4)ncnc32)[C@H](O)[C@@H]1O — lower, 89.3%
- COc1ccc2c(c1)CC[C@@H]1[C@@H]2CC[C@]2(C)[C@@H](NCCCCCCN3C(=O)C=CC3=O)CC[C@@H]12 — lower, 111%
- NC1(C(=O)O)CCCCC1 — higher, 125%
- NC(=O)c1ccccc1 — lower, 109%
- COc1cccc(OC)c1OCCNCC1COc2ccccc2O1 (centres undefined) — lower, 105%
- CCCCCC[C@@H]([C@@H](C)O)n1cnc2c(N)ncnc21 — lower, 99.4%
- O=S(=O)(c1cccc2c(Cl)cccc12)N1CCCNCC1 — lower, 110%
- CCCn1c(=O)[nH]c(=O)c2[nH]cnc21 — lower, 103%
- CCCn1c(=O)c2[nH]c(-c3ccc(S(=O)(=O)O)cc3)nc2n(CCC)c1=O — lower, 111%
- COc1ccccc1N1CCN(CCN(C(=O)c2ccc(I)cc2)c2ccccn2)CC1 — higher, 122%
- O=C1NC(c2cccc([N+](=O)[O-])c2)=CCN1c1ccccc1O — lower, 105%
- O=C(O)CN(CCOCCOCCN(CC(=O)O)CC(=O)O)CC(=O)O — lower, 88.2%
- CCN(CC)C(=O)c1ccc(O)c(OC)c1 — higher, 122%
- CCC(C)N(C)C(=O)c1cc2ccccc2c(-c2ccccc2Cl)n1 (centres undefined) — lower, 116%
- COc1ccccc1N1CCN(CCCCNC(=O)c2ccc3ccccc3c2)CC1 — the same, 118%
- Cc1nc(N=Nc2ccc(C(=O)O)cc2)c(COP(=O)(O)O)c(C=O)c1O — lower, 110%
- CC[N+](C)(C)Cc1ccccc1Br — lower, 108%
- O=c1[nH]ccc2c(O)cccc12 — lower, 117%
- CN1CCc2cc(Cl)c(O)cc2[C@@H](c2ccccc2)C1 — lower, 102%
- O=C1NC(=O)C(c2ccccc2[N+](=O)[O-])=C1Nc1ccc(O)c(Cl)c1 — lower, 95%
- CCCn1cnc2c1c(=O)n(CCCCC(C)=O)c(=O)n2C — lower, 93.8%
- Nc1c(C(=O)Nc2nnc(-c3ccccc3)s2)sc2nc3c(cc12)CCCCC3 — lower, 109%
- O=C1NC(=S)S/C1=C/c1cc(Br)ccc1OCc1ccccc1Br — lower, 116%
- CCC(=O)N1CCN(C(=O)c2ccccc2)CC1 — higher, 122%
- Cc1ccc([N+](=O)[O-])cc1S(=O)(=O)N(C)C — lower, 108%
- CC[N+](CC)(CC)CC(=O)Nc1c(C)cccc1C — lower, 113%
- CC1=C(C(=O)O)N2C(=O)[C@@H](NC(=O)[C@H](N)c3ccccc3)[C@H]2SC1 — the same, 118%
- CC(C)N(CCC(=O)c1ccc2ccccc2c1)Cc1ccccc1 — lower, 112%
- COc1cccc(NC(=O)/C=C/c2ccc(Cl)cc2)c1 — lower, 101%
- COC1(C2=NCCN2)COc2ccccc2O1 (centres undefined) — lower, 105%
